Screening results (PubChem BioAssay)
In the library only some 0.79% were active in any assay of this set; here they are far more common.
AmpC inh detg: qHTS Inhibitors of AmpC Beta-Lactamase (assay with detergent); AmpC hydrolysis of nitrocefin, absorbance 480 nm, 0.01% Triton; P00811; AID 485294, 2010; Potency, µM (titrated, usually from 114 µM), hits mostly inhibitors; actives 0.041% (n = 370,000); also: nearly all actives have a fitted effect of over 25% in size
Target sequence (P00811 whole entry, looked up): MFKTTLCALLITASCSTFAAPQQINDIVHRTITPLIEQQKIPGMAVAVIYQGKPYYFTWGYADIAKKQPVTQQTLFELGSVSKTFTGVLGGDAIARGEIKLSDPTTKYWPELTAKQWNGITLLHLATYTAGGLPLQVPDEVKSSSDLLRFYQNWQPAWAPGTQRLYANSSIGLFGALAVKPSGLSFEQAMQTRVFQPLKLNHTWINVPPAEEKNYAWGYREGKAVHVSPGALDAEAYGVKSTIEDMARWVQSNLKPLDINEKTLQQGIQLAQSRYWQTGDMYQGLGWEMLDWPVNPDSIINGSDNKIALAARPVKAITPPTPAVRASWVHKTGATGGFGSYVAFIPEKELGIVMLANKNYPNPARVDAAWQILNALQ
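20 mM phosphate pH 7.0 + 0.01% (detergent screen) or 0.0001% Triton X-100; 5.3 nM AmpC reagent; cpd preinc 15 min RT; nitrocefin (800 uM stock) to start; A480 q20 s × 4 min; Activity was normalised to no-enzyme and no-compound control wells.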
AMA1-RON2 inh: qHTS for Inhibitors of AMA1-RON; Towards Development of Antimalarial Drug Lead: Primary Screen. Plasmodium falciparum AMA1 (3D7) - RON2 peptide interaction. AlphaScreen AMA1-biotinylated RON2 peptide binding. Potency, µM (doses to about 58.2 µM), most hits filed as inhibitors. actives 0.2% (n = 360,000). AID 720542, 2013; also: nearly all actives have a fitted effect of over 45% in size
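AMA1 (3D7) with his tag at 25 nM final met compounds first, then biotinylated RON2 peptide at 25 nM; detection used donor plus acceptor beads, 10 µg/mL apiece, read by AlphaScreen after 30 min at room temperature.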
AmpC no deterg: qHTS Inhibitors of AmpC Beta-Lactamase (assay without detergent) | P00811 | AmpC nitrocefin hydrolysis, absorbance 480 nm, 0.0001% Triton | Potency, µM (top dose mostly 57.1 µM), hits mostly inhibitors | actives 0.52% (n = 330,000) | AID 485341, 2010; also: nearly all actives have a fitted effect of over 20% in size
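AmpC (5.3 nM in the dispensed reagent) in 20 mM phosphate pH 7.0 with 0.01% (detergent screen) or 0.0001% Triton X-100 was preincubated with compounds for 15 min at room temperature. Nitrocefin was then added from an 800 uM solution, and hydrolysis was followed at 480 nm.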
RE007 growth inh: qHTS Assay for Inhibitors of the HIV-1 protein Vpr | actives 0.21% (n = 360,000) | Potency, µM (titrated, usually from 92.2 µM), usual class: inhibitors | S. pombe RE007 Vpr strain, BacTiter-Glo ATP luminescence, 24 h; active = well fitted falling curve with a large enough effect; inconclusive = small, poorly fitted or top-dose-only effect; inactive = no such curve, though single readings can be large or run the other way; also: nearly all actives have a fitted effect of over 50% in size
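Fission yeast strain RE007, carrying one chromosomally integrated HIV-1 vpr copy, was seeded at OD 0.01 in PMG+AL medium with 23 nL pinned compound. After 24 h at 30 °C and 99% humidity, viability was read by BacTiter-Glo luminescence.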
Each line names hits and unclear results; the compound was inactive in the other large screens. Unless noted, calls follow the shape of the dose curve; as a rule, active = well fitted curve in the direction sought with a large enough effect; inconclusive = small, poorly fitted or top-dose-only effect, or another doubt; inactive = no such curve, though single readings can be large; an effect the other way counts as inactive or inconclusive.

CCc1c(C)nc(SCC(=O)Nc2nc(-c3ccc(OC)cc3)cs2)[nH]c1=O	AmpC no deterg 14.1µM
COc1ccc(-c2cc(=O)oc3c4c(ccc23)OCN(Cc2cccc(OC)c2)C4)cc1	none (no result: AMA1-RON2 inh, AmpC no deterg, RE007 growth inh)
Cc1cccc(-c2nc3c(cnn3-c3ccccc3)c(=O)n2-c2ccc(Cl)cc2)c1	none (no result: AMA1-RON2 inh, AmpC no deterg, RE007 growth inh)
CCN1CCN(c2ccc(N)cc2C)CC1	AmpC inh detg inconclusive
O=C(/C=C/c1ccccc1Cl)c1ccccc(=O)c1O	AmpC no deterg inconclusive
c1ccc(-c2nc(-c3ccccn3)no2)cc1	RE007 growth inh inconclusive
CCc1ccc(NC(=O)N(Cc2c[nH]c3ccccc23)C2CCCCCC2)cc1	none (no result: AMA1-RON2 inh, AmpC no deterg, RE007 growth inh)
CCSc1nc(-c2ccccc2)c(C#N)c(=O)[nH]1	AmpC no deterg 2.2µM
O=C(C=Cc1cccc(O)c1)c1ccccc1O	RE007 growth inh 25µM (no result: AmpC inh detg, AmpC no deterg)
CCN(c1ccccc1)S(=O)(=O)c1ccc(OC)c(NC(=O)CCc2nc3ccccc3c(=O)[nH]2)c1	AmpC inh detg inconclusive, AmpC no deterg 35.5µM
COC(=O)c1sc(C(=O)OC)c(C(=O)OC)c1C(=O)OC	none
Cc1nc(NC(=O)c2ccccc2)sc1-c1csc(Nc2cccc(F)c2)n1	AmpC no deterg 16µM (no result: AMA1-RON2 inh, RE007 growth inh)
O=C(N/N=C/c1cc(Br)cs1)c1c[nH]c2ccccc12	none
Cc1oc2ncnc(N3CCCCC3)c2c1C(=O)N1CCN(c2cccc(C(F)(F)F)c2)CC1	none (no result: AMA1-RON2 inh, AmpC no deterg, RE007 growth inh)
CCOC(=O)N1CCc2c(sc3c2c(=O)n(-c2ccc(F)cc2)c(=O)n3CC(=O)c2ccc(Cl)cc2)C1	none (no result: AMA1-RON2 inh, AmpC no deterg, RE007 growth inh)
O=C(CN1c2ccccc2Sc2ccccc21)NNC(=S)Nc1ccc(Cl)cc1	none
Cc1cccc(Cn2c(=O)n(CCCCC(=O)NCc3ccc4c(c3)OCO4)c(=O)c3ccccc32)c1	none (no result: AMA1-RON2 inh, AmpC no deterg, RE007 growth inh)
COC(=O)C1C(=O)c2c([nH]c(C(=O)OC3CCCC3C)c2C)CC1C (configuration not stated)	AmpC inh detg inconclusive, AmpC no deterg 7.1µM
CCCCS(=O)(=O)c1sc2nc3c(cc2c1N)CCCC3	AmpC inh detg inconclusive, AMA1-RON2 inh 6µM
CC1COCC(C)N1C1=C(Cl)C(=O)c2ccccc2C1=O (configuration not stated)	AMA1-RON2 inh inconclusive, RE007 growth inh 39.8µM (no result: AmpC inh detg, AmpC no deterg)
CC1CC(C)CN(c2ccc(C(=O)NCc3ccc4c(c3)OCO4)cc2[N+](=O)[O-])C1 (configuration not stated)	AMA1-RON2 inh inconclusive, AmpC no deterg 3.2µM
COC(=O)c1cccnc1N1CCN(c2ccccc2F)CC1	AmpC no deterg 0.16µM
O=Cc1cn(Cc2ccc(F)cc2)c2ccccc12	AmpC inh detg inconclusive
NC(=O)C1(N2CCCCC2)CCN(Cc2nc3ccccc3c(=O)[nH]2)CC1	AmpC no deterg 0.32µM
O=C(Nc1nc2ccccc2s1)C1CCN(S(=O)(=O)c2cc([N+](=O)[O-])ccc2Cl)CC1	AmpC no deterg 7.94µM
CCC(C)NC(=O)C1CCN(S(=O)(=O)c2cc([N+](=O)[O-])ccc2Cl)CC1 (configuration not stated)	none
CCCc1nc(SCc2cccnc2)c2c(=O)n(C)c(=O)n(C)c2n1	AmpC no deterg 39.8µM
CN(c1ccccc1C(=O)NCC1CCCO1)S(C)(=O)=O (configuration not stated)	AmpC no deterg 0.159µM
Cc1cc(C)c(S(=O)(=O)NCC(c2ccco2)S(=O)(=O)c2cccs2)c(C)c1 (configuration not stated)	none (no result: AMA1-RON2 inh, AmpC no deterg, RE007 growth inh)
O=C(O)c1ccccc1-c1c2cc(I)c(=O)c(I)c-2oc2c(I)c(O)c(I)cc12	AMA1-RON2 inh 7.9µM (no result: AmpC inh detg, AmpC no deterg)
Cc1cccc2cc3c(N)c(C(=O)Nc4ccc(N5CCOCC5)cc4)sc3nc12	none
CCCOc1ccc(C(=O)CCN2CCN(C(=O)OCC)CC2)cc1	AmpC inh detg inconclusive, RE007 growth inh 31.6µM
COc1cccc2nc3cc(C)c(C)cc3nc12	RE007 growth inh 2.8µM
C/C(=N\NC(=O)c1ccccc1NC(=O)c1ccc(Cl)cc1)c1ccncc1	RE007 growth inh 4µM
COC(=O)c1cccc(Cn2c(Cl)c(/C=N/Nc3ccccc3C)sc2=O)c1	AMA1-RON2 inh inconclusive, AmpC no deterg 32µM
O=C(Nc1cccc(F)c1)C1CCN(S(=O)(=O)c2ccc3[nH]c4c(c3c2)CCCCC4)CC1	none (no result: AMA1-RON2 inh, AmpC no deterg, RE007 growth inh)
N#C/C(=C/c1ccc(N2CCCCCC2)o1)c1ccc(Cl)cc1	RE007 growth inh 25.1µM
Cc1c2ccccc2cc[n+]1CCCS(=O)(=O)[O-]	AmpC inh detg inconclusive, AMA1-RON2 inh inconclusive
CSc1nc(-c2ccccc2)c(C#N)c(=O)[nH]1	none
COc1cccc(C(=O)Nc2ccc(-c3nc4ccccc4o3)c(O)c2)c1	AmpC no deterg 4µM
CN(C)c1ccc(N=Nc2nc3ccccc3n2C)cc1	AMA1-RON2 inh 4µM, RE007 growth inh 11µM
CN(C)c1ccc(NC(=S)c2ccccn2)cc1	AMA1-RON2 inh 14.1µM, RE007 growth inh inconclusive
O=C(NCc1ccccc1Cl)c1cnc(N2CCCCC2)c2ccccc12	none (no result: AMA1-RON2 inh, AmpC no deterg, RE007 growth inh)
COc1cccc(CNC(=O)c2cccc(-n3c(C)nc4cccnc43)c2)c1OC	none (no result: AMA1-RON2 inh, AmpC no deterg, RE007 growth inh)
CCCc1cc(=O)[nH]c(SCC(=O)Nc2nc(-c3ccccc3)cs2)n1	AmpC no deterg 12.6µM
Cc1onc(-c2ccc(Br)cc2)c1C(=O)Nc1ccc(Br)cc1F	none (no result: AMA1-RON2 inh, AmpC no deterg, RE007 growth inh)
CC1=CN2C(=N)/C(=C/c3ccc([N+](=O)[O-])o3)C(=O)N=C2S1	RE007 growth inh 32µM
CC(C)C(NS(=O)(=O)c1cccs1)C(=O)NCc1ccc2c(c1)OCO2 (configuration not stated)	AmpC no deterg 40µM
CCCCC(NC(C)=O)c1nc2ccccc2[nH]1 (configuration not stated)	AmpC no deterg 40µM
O=C1Nc2ccc(F)cc2C12Nc1ccccc1-c1nnc(SCc3ccccc3)nc1O2 (configuration not stated)	AmpC no deterg 18µM
CCc1ccc(OCC(=O)N(Cc2cccs2)c2ccc(Cl)cc2)cc1	none (no result: AMA1-RON2 inh, AmpC no deterg, RE007 growth inh)
O=c1cc(NS(=O)(=O)c2ccccc2)nc(SCc2ccc(Cl)cc2)[nH]1	none
O=C1C2C3C=CC(CO)(O3)C2C(=O)N1c1ccccc1-c1ccccc1 (configuration not stated)	AmpC inh detg inconclusive, RE007 growth inh 13µM
Cc1cc(C)n2nc(S(=O)(=O)NC3CCCCC3)nc2n1	AmpC no deterg 2.51µM
COc1ccc2c(c1)c(=O)c(C(=O)c1ccc(C)cc1)cn2CC(=O)Nc1ccc(F)cc1	AmpC inh detg inconclusive, AmpC no deterg 18µM
Cc1ccc(CNC(=O)C(NS(=O)(=O)c2cccs2)C(C)C)cc1 (configuration not stated)	none
Cc1cc(=O)oc2cc(OCc3ccc(C(=O)OCC(=O)Nc4ccccc4OC(F)F)cc3)ccc12	AMA1-RON2 inh inconclusive, AmpC no deterg 22.4µM
